# Sampled rows, rich in hits. Any-hit rate of the full collection: about 2.6%.
# Cruzain Triton – inhibitors of Trypanosoma cruzi cruzain with detergent | Potency, µM, inactives show max response, negative = inhibition, hits mostly inhibitors | P25779 | purified cruzain, Z-FR-AMC fluorescence, 0.01% Triton | AID 1478 | 0.43% of 200,000 active;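 also: plate controls were neutral wells for no effect and buffer without enzyme for full effect; nearly all actives have a fitted effect of over 40% in size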
# Target sequence (P25779 123-467 limits assumed): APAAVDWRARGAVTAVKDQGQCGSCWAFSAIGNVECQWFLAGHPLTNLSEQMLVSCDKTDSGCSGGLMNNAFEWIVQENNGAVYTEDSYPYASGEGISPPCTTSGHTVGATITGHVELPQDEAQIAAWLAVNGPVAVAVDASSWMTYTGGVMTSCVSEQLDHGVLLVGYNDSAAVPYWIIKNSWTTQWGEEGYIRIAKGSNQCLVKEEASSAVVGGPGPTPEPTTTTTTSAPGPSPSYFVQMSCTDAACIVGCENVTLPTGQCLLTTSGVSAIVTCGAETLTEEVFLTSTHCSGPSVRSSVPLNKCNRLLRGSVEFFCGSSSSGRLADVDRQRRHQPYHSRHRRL
#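 Cysteine protease activity tested under reducing, mildly acidic conditions (100 mM sodium acetate pH 5.5, 5 mM DTT) plus 0.01% Triton X-100. Cruzain 1.5 nM; substrate Z-FR-AMC 2 uM; 15 min compound preincubation at room temperature.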
# Cruzain inh noDet – cruzain (T. cruzi) inhibition without detergent; P25779; purified cruzain, Z-FR-AMC fluorescence, no detergent; Potency, µM, inactives show max response, negative = inhibition, actives largely listed as inhibitors; 2.3% of 200,000 active;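 also: plate controls were enzyme without inhibitor for no effect and buffer without enzyme for full effect; nearly all actives have a fitted effect of over 40% in size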
#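 Detergent-free condition (0.00005% Triton X-100) in acetate buffer pH 5.5 with DTT. 1.5 nM enzyme and compound were pre-mixed 15 min, then 2 uM Z-FR-AMC substrate added; reaction progress from fluorescence change between first and third reads (60 s).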
# * marks the source's active call; other numbers are inactive results; ? = inconclusive. Calls follow the shape of the dose curve; as a rule, active = well fitted curve in the direction sought with a large enough effect; inconclusive = small, poorly fitted or top-dose-only effect, or another doubt; inactive = no such curve, though single readings can be large; an effect the other way counts as inactive or inconclusive. Potency is read from the fitted curve at half-maximal effect.
SMILES,Cruzain Triton,Cruzain inh noDet
N#C/C(=C\c1ccc(-c2ccccc2)cc1)c1nc(-c2ccco2)cs1,-6.9%,?
COc1ccc(NS(=O)(=O)c2ccc(NC(=S)NC(=O)/C=C/c3ccccc3)cc2)nn1,-12.8%,31.6µM*
COc1ccccc1Cn1c(=O)c2ccccc2n2c(SCc3csc(C)n3)nnc12,-3.2%,2.8%
O=C(Nc1nnc(SCc2cc(=O)n3cc(Cl)ccc3n2)s1)c1cccc(F)c1,1.0%,4.3%
CN(C)c1ncc2nc(-c3cc(F)cc(F)c3)c(=O)n(C)c2n1,12.5%,20µM*
C=C(C)Cn1c(CCCNC(=O)CC)nc2ccccc21,-0.3%,5.8%
Cc1cccc(NC(=S)N/N=C/c2ccc(Cl)c([N+](=O)[O-])c2)c1,-3.1%,31.6µM*
CC(C)[C@H](NC(=O)c1ccccc1)C(=O)OCc1nc2scc(-c3ccccc3)c2c(=O)[nH]1,-5.9%,?
COc1ccc(NC(=O)CN(C)S(=O)(=O)c2ccc(C(=O)N3CCOCC3)s2)cc1,1.4%,0.7%
O=C(Oc1ccccc1)N1CCC2(CCCN(c3ccc(-c4ccccc4)cc3)C2)CC1,0.4%,12.6µM*
O=C(Nc1ccc2nc(-c3ccc4nc[nH]c4c3)[nH]c2c1)c1cccs1,12.6µM*,?
CS(=O)(=O)N1CCc2cc(-c3csc(NC(=O)C(c4ccccc4)c4ccccc4)n3)ccc21,1.7%,7.94µM*
COCc1c(Br)c(C)nc2sc3c(=O)n(-c4cccc(Br)c4)nnc3c12,3.9%,6.5%
CNC1C(OC2C(O[C@@H]3C(O)C(O)[C@@H](N=C(N)N)C(O)C3N=C(N)N)OC(C)[C@@]2(O)CO)OC(CO)C(O)C1O (stereo partly drawn),3.4%,-3.1%
COc1ccc(-n2ncc3c(NC(C)(C)CO)ncnc32)cc1,0.0%,-1.9%
CCN(CC)C(=O)CSc1nnc([C@@H](N)Cc2ccccc2)o1,25.1µM*,25.1µM*
CCS(=O)(=O)c1ncc(Cl)c(C(=O)N2CCN(c3ccc(OC)cc3)CC2)n1,-4.0%,6.4%
O=c1c(-c2cccs2)nc2cnc(Oc3ccccc3)nc2n1Cc1cccs1,-1.4%,?
CC(Oc1ccc(-c2ccccc2)c(F)c1)c1ccn(S(=O)(=O)c2ccc(Cl)cc2)n1 (stereo not drawn),10.7%,?
C=CCC(C)(NCc1ccccc1)C(=O)OCC (stereo not drawn),5.8%,7.3%
Cc1ccc2c(c1)c(=O)c1c3n2CCN(C(=O)CCl)C3CC1 (stereo not drawn),15.8µM*,-21.6%
O=C(Nc1nc2ccccc2s1)c1cc2c(s1)-c1ccccc1OC2,-1.2%,12.6µM*
Nc1nnc(SCC(=O)c2ccccc2)s1,2.1%,-9.9%
N#Cc1cc2c(=O)n3ccccc3nc2n(-c2nnc(SCc3ccccc3)s2)c1=O,1.5%,2.7%
CC(C)COc1ccc(-c2nn(-c3ccccc3)cc2C(=O)Nc2nccs2)cc1,-2.0%,10µM*
SMILES,Cruzain Triton,Cruzain inh noDet
Cc1ccc(-n2c(=O)c3oc4ccccc4c3n(Cc3ccccc3)c2=O)cc1C,-1.4%,-8.5%
CC(=O)c1cccc(Nc2ncnc3c2cnn3-c2cccc(Cl)c2)c1,0.7%,-3.3%
O=C(COC(=O)/C=C/c1ccc2c(c1)OCO2)Nc1ccc(S(=O)(=O)N2CCCC2)cc1,-8.9%,31.6µM*
COc1ccc(/C=C/c2nc(-c3ccccc3O)n(-c3ccccc3)n2)cc1,-5.7%,-13.2%
Cc1c(C(=O)OCC2CCCCC2)[nH]c2c1C(=O)CC(c1ccccc1Cl)C2 (stereo not drawn),0.0%,-8.6%
O=C(O)c1ccc(N2CCCCC2)cc1,-5.8%,-0.1%
COCCCNC(=O)c1ccc(Cn2c(=O)c3cccn3c3cccnc32)cc1,-4.2%,5.7%
Cc1cc2oc(C(=O)Nc3ccc(S(=O)(=O)N(C)Cc4ccccc4)cc3)cc(=O)c2cc1C,0.6%,-0.3%
CC(C)N=C=NC(C)C,2.3%,-4.5%
O=c1cc(NCc2ccccc2)nc2n1CCCS2,-2.7%,25.1µM*
Cc1cc(=O)n(CC(=O)N2CCCc3ccccc32)c2c1c(C)nn2-c1cccc(F)c1,-3.5%,-9.3%
CN1CCN(c2ccc(NC(=O)CSc3ccccc3)cc2F)CC1,-1.2%,-1.0%
CCOC(=O)c1c(NC(=O)Cn2nc([N+](=O)[O-])c(Br)c2C)sc2c1CCC(C)C2 (stereo not drawn),-4.0%,12.6µM*
Cc1ccc(/C=C/C(=O)OCC(=O)Nc2ccccc2Sc2ccccc2)cc1,-5.8%,12.6µM*
O=C(N/N=C\c1ccc(-c2ccccc2[N+](=O)[O-])o1)C1COc2cc3ccccc3cc2O1 (stereo not drawn),-2.1%,7.94µM*
COC(=O)CSc1nnc(-c2ccccc2OC)n1-c1ccc(C)cc1,2.2%,-20.2%
COc1ccc(N2CCN(C(=O)C(C)n3c(=O)cc(C(F)(F)F)c4c(C)nn(C)c43)CC2)cc1 (stereo not drawn),-2.7%,2.3%
Cc1nc(NC(=O)c2ccccc2)sc1-c1csc(Nc2cccc(Cl)c2)n1,6.4%,10µM*
COc1ccc(N2CCN(Cc3cc(=O)oc4ccc(OC)cc34)CC2)cc1,3.6%,3.5%
Cc1cc(C)cc(NC(=O)CSc2nc3c(oc4ccccc43)c(=O)n2-c2ccccc2F)c1,-1.3%,20µM*
O=C(COc1cc(=O)n2c(n1)SCCC2)c1ccccc1,4.5%,-1.1%
Cc1ccc(C(=O)Nc2ccc(C(=O)/C=C/c3cccs3)cc2)cc1,8.7%,25.1µM*
Cc1ccc(O)c(C(CC(=O)NCC2(c3ccccc3)CCCC2)c2ccccc2)c1 (stereo not drawn),-7.5%,-11.0%
CC1(C)CC2CC(C)(CN2C(=O)COC(=O)c2cc(Cl)cc(Cl)c2N)C1 (stereo not drawn),-8.2%,0.1%
CCCCc1ccc(NC(=O)COc2ccc(C(=O)Nc3ccccc3OC)cc2)cc1,-5.7%,-9.9%
SMILES,Cruzain Triton,Cruzain inh noDet
Cc1ccc(CN(Cc2ccco2)C(=O)c2oc3ccc(C)cc3c2C)cc1,-7.3%,?
CC(=O)c1ccc(NC(=O)CN2C(=O)CN(C)C(=O)c3ccccc32)cc1,0.9%,15.6%
CCOc1ccc(NC(=O)C2CCC(CNS(=O)(=O)c3ccc(Br)s3)CC2)cc1 (stereo not drawn),-1.2%,?
COc1ccccc1NC(=O)COc1ccc(/C=N/NS(=O)(=O)c2ccc(C)cc2)cc1,-3.0%,-28.3%
CCOC(=O)c1oc2ccccc2c1NC(=O)COc1cccc(OC)c1,6.0%,-0.3%
CC1=NN(c2nc(-c3ccc(C)cc3)cs2)C(=O)C1N=Nc1cccc(C)c1 (stereo not drawn),-5.3%,12.6µM*
CCOc1ccc(-n2c(=O)c3c4c(sc3n(Cc3cccc(Cl)c3)c2=O)CCCC4)cc1,0.4%,-7.0%
COc1cccc(C(=O)Nc2ccccc2C(=O)OCc2cc(=O)n3nc(C4CC4)sc3n2)c1,0.9%,15.3%
CCC(Cl)CC(Cl)C(Cl)C(Cl)C(Cl)C(C)Cl (stereo not drawn),3.8%,-18.9%
Cc1ccc(NC(=O)CN2C(=O)/C(=C\c3cccs3)SC2=S)cc1,-3.9%,5.01µM*
O=C(Nc1nc(-c2cccnc2)cs1)c1ccc(S(=O)(=O)N2CCOCC2)cc1,7.1%,-3.0%
CC(C)Oc1cccc(C(=O)Nc2ccc(-c3nc4cc(Cl)cc(Cl)c4o3)cc2)c1,1.9%,13.9%
CCCc1nn2c(=O)cc(COc3ccc(/C=C(\C#N)C(=O)Nc4ccc(F)cc4)cc3)nc2s1,0.5%,-5.7%
CC(C)(C)c1ccc(C(=O)Nc2nnc(Cc3c[nH]c4ccccc34)s2)cc1,5.5%,?
